Data on 21 compounds can be found in PubChem BioAssay (EPA / NIEHS).

Activity calls are given as the source filed them. How the source made its calls: active means hit-call score of the fitted dose curve at least 0.9, where 1 is the maximum; inactive means score below 0.9.

Read-out in experiment [1]: Human Leukocyte Antigen - DR isotype (HLADR), HLA-DRA (gene 3122)
The experiment can be described thus: BSK_CASM3C_HLADR: BioMAP Diversity Plus: CASM3C Assay for Human Leukocyte Antigen - DR isotype (HLADR) Biomarker Activity (AID 2283043).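 Further: cell-surface HLA-DR protein level quantified by ELISA.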 To be noted: primary human coronary artery smooth muscle cells; actives raise or lower the signal.

Read-out in experiment [2]: Macrophage colony-stimulating factor (MCSF), CSF1 (gene 1435)
The experiment can be described thus: BSK_CASM3C_MCSF: BioMAP Diversity Plus: CASM3C Assay for Macrophage colony-stimulating factor (MCSF) Biomarker Activity (AID 2283044).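 Further: M-CSF protein amount quantified by ELISA after 24 h exposure.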 The note with it: primary human coronary artery smooth muscle cells; actives raise or lower the signal.

Read-out in experiment [3]: Low-density lipoprotein receptor (LDLR), LDLR (gene 3949)
The experiment can be described thus: BSK_CASM3C_LDLR: BioMAP Diversity Plus: CASM3C Assay for Low-density lipoprotein receptor (LDLR) Biomarker Activity (AID 2283045).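 Further: LDLR protein level on the cell surface quantified by ELISA.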 To be noted: primary human coronary artery smooth muscle cells; actives raise or lower the signal.

Read-out in experiment [4]: Monocyte Chemoattractant Protein-1 (MCP1), CCL2 (gene 6347)
The experiment is described as follows: BSK_CASM3C_MCP1: BioMAP Diversity Plus: CASM3C Assay for Monocyte Chemoattractant Protein-1 (MCP1) Biomarker Activity (AID 2283046).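 Further: MCP-1 level quantified by ELISA 24 h after dosing.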 The note with it: primary human coronary artery smooth muscle cells; actives raise or lower the signal.

The nature of experiment [5]: BSK_CASM3C_Proliferation: Cell Proliferation Assessment in the BioMAP Diversity Plus: CASM3C Assay (AID 2283047).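 Further: sulforhodamine B total protein stain as relative cell number at 560 nm; sub-confluent cells exposed 48 h before staining; fitted both ways against DMSO so gain or loss of cell number.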 The note with it: primary human coronary artery smooth muscle cells.
Read-out in experiment [6]: Monokine induced gamma interferon (MIG), CXCL9 (gene 4283)
The experiment can be described thus: BSK_CASM3C_MIG: BioMAP Diversity Plus: CASM3C Assay for Monokine induced gamma interferon (MIG) Biomarker Activity (AID 2283048).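 Further: MIG protein level measured by ELISA.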 To be noted: primary human coronary artery smooth muscle cells; actives raise or lower the signal.

Read-out in experiment [7]: serum amyloid A (SAA), SAA1 (gene 6288)
The experiment is described as follows: BSK_CASM3C_SAA: BioMAP Diversity Plus: CASM3C Assay for serum amyloid A (SAA) Biomarker Activity (AID 2283049).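 Further: SAA protein level quantified by ELISA.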 To be noted: primary human coronary artery smooth muscle cells; actives raise or lower the signal.

The nature of experiment [8]: BSK_CASM3C_SRB: Viability Assessment in the BioMAP Diversity Plus: CASM3C Assay (AID 2283050).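 Further: total protein by SRB staining as cytotoxicity measure in parallel cultures; cells exposed to compound for 24 h.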 To be noted: primary human coronary artery smooth muscle cells.
Read-out in experiment [9]: Thrombomodulin, THBD (gene 7056)
The experiment is described as follows: BSK_CASM3C_Thrombomodulin: BioMAP Diversity Plus: CASM3C Assay for Thrombomodulin Biomarker Activity (AID 2283051).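 Further: thrombomodulin protein level measured by ELISA 24 h after dosing.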 To be noted: primary human coronary artery smooth muscle cells; actives raise or lower the signal.

Read-out in experiment [10]: Tissue Factor, F3 (gene 2152)
The experiment can be described thus: BSK_CASM3C_TissueFactor: BioMAP Diversity Plus: CASM3C Assay for Tissue Factor Biomarker Activity (AID 2283052).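 Further: cell surface tissue factor protein level read by ELISA.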 The note with it: primary human coronary artery smooth muscle cells; actives raise or lower the signal.

On to `Clc1nc(Cl)c(Cl)c(Cl)c1Cl`, for which the outcome in experiment [1], in experiment [2], in experiment [3], in experiment [4], in [5] and in experiment [6] was inactive. Besides, the result in [7], in [8], in experiment [9] and in experiment [10] was inactive.

Regarding `C1N2CN3CN1CN(C2)C3`, the outcome in experiment [1], in [2], in experiment [3], in experiment [4], in experiment [5] and in [6] was inactive. Also, the outcome in experiment [7], in [8], in experiment [9] and in experiment [10] was inactive.

On to `O=C(O)c1cccc(Oc2ccccc2)c1`, for which the outcome in [1], in experiment [2], in experiment [3], in experiment [4], in [5] and in experiment [6] was inactive. The result in [7], in [8], in [9] and in experiment [10] was inactive.

Turning to `CCCC(=O)OCC`, the result in [1], in experiment [2], in experiment [3], in [4], in experiment [5] and in experiment [6] was inactive. For the same compound, the result in experiment [7], in experiment [8], in experiment [9] and in [10] was inactive.

On to `C=CCCCCCCCCC(=O)O`, for which the result in experiment [1], in experiment [2], in [3], in [4], in experiment [5] and in experiment [6] was inactive. In addition, the result in [7], in experiment [8], in experiment [9] and in [10] was inactive.

With `Nc1cccc(N)c1`, the outcome in experiment [1], in [2], in [3], in experiment [4], in [5] and in experiment [6] was inactive. The result in [7], in [8], in [9] and in experiment [10] was inactive.

Take `C[C@](N)(Cc1ccc(O)c(O)c1)C(=O)O`: the outcome in experiment [1], in [2], in experiment [3], in experiment [4], in experiment [5] and in experiment [6] was inactive. The result in experiment [7], in [8], in experiment [9] and in [10] was inactive.

As a reminder, the AC50 is the concentration at which the activity in the assay is half-maximal. As to `CCOc1cccc(-n2cc(C(=O)N3CCN(c4cc(C(=O)O)c5ccccc5c4)CC3)nc2-c2ccc(C)cc2)c1`, the AC50 in [1] is 27 µM (active); in experiment [2], 19.2 µM (active); in [4], 34.5 µM (active); in [5], 30.4 µM (active); in experiment [6], 19.2 µM (active). The result in experiment [3], in experiment [7], in experiment [8], in experiment [9] and in experiment [10] was inactive.

Take `Cc1[nH]cnc1C[C@H]1CCc2c(C)c3ccccc3n2C1=O`: the result in experiment [1], in [2], in experiment [4], in [6], in [7] and in [8] was inactive. Also, the result in [9] and in experiment [10] was inactive. The AC50 is 18.5 µM (active) in experiment [3] and 26.4 µM (active) in experiment [5].

With `Cc1ccc(O)cc1`, the outcome in experiment [1], in experiment [2], in experiment [3], in experiment [4], in experiment [5] and in experiment [6] was inactive. The result in [7], in [8], in [9] and in [10] was inactive.

In the case of `C=CC(=C)CCC=C(C)C`, the result in experiment [1], in [2], in experiment [3], in [4], in experiment [5] and in experiment [6] was inactive. Also, the outcome in [7], in experiment [8], in experiment [9] and in experiment [10] was inactive.

With `Cc1ccc(C)c(O)c1`, the outcome in experiment [1], in experiment [2], in experiment [3], in experiment [4], in experiment [5] and in experiment [6] was inactive. The outcome in experiment [7], in experiment [8], in experiment [9] and in experiment [10] was inactive.

As to `CC(=O)OCCC(C)C`, the result in experiment [1], in experiment [2], in [3], in experiment [4], in [5] and in [6] was inactive. The result in experiment [7], in experiment [8], in experiment [9] and in [10] was inactive.

On to `CC(C)=CCCC(C)=CC=O`, for which the result in [1], in [2], in experiment [3], in experiment [4], in experiment [5] and in [6] was inactive. Further, the result in experiment [7], in experiment [8], in [9] and in experiment [10] was inactive.

As for `CC1(C)C(=O)N(Br)C(=O)N1Br`, the outcome in [1], in experiment [2], in experiment [3], in experiment [4], in [5] and in [6] was inactive. Besides, the result in experiment [7], in experiment [8], in experiment [9] and in experiment [10] was inactive.

Turning to `CCCCCCc1ccc(O)cc1O`, the outcome in experiment [1], in experiment [2], in [4], in [6], in experiment [7] and in [8] was inactive. The result in experiment [10] was inactive. Further, the AC50 in [3] is 11.9 µM (active); in [5], 32.6 µM (active); in [9] it was 4.48 µM (active).

Regarding `CC[C@H](C)C(=O)O[C@H]1C[C@@H](C)C=C2C=C[C@H](C)[C@H](CC[C@@H]3C[C@@H](O)CC(=O)O3)[C@H]21`, the AC50 is 19.9 µM (active) in experiment [1], 19.9 µM (active) in experiment [4], 6.08 µM (active) in experiment [5] and 0.147 µM (active) in [9]. In addition, the result in experiment [2], in [3], in [6], in experiment [7], in experiment [8] and in [10] was inactive.

On to `Cc1c(-c2cccnc2)c2ccccc2n1CCCCC(=O)O`, for which the half-maximal activity concentration (AC50) in experiment [1] was 3.97 µM (active). Also, the outcome in experiment [2], in experiment [3], in experiment [4], in [5], in [6] and in [7] was inactive. For the same compound, the result in experiment [8], in experiment [9] and in [10] was inactive.

On to `CCOC(=O)c1ccc(C2CCC(NC[C@H](O)COc3ccc(O)c(NS(C)(=O)=O)c3)CC2)cc1` (stereo not given in full), for which the AC50 in experiment [1] was 30.8 µM (active); in experiment [2] it was 24.2 µM (active); in experiment [3], 11.2 µM (active); in [5] it was 26.9 µM (active); in experiment [8] it was 15.7 µM (active); in [9], 18.7 µM (active). For the same compound, the result in [4], in experiment [6], in experiment [7] and in experiment [10] was inactive.

`CC(C)=CCCC(C)CCO` (stereo not given): the result in experiment [1], in experiment [2], in experiment [3], in experiment [4], in [5] and in experiment [6] was inactive. Further, the result in [7], in experiment [8], in experiment [9] and in experiment [10] was inactive.

Consider `CC(=O)c1ccc2c(c1)[C@H](NC(=O)c1ccc(F)cc1)[C@@H](O)C(C)(C)O2`, for which the result in experiment [1], in [2], in experiment [3], in experiment [4], in experiment [5] and in experiment [6] was inactive. Besides, the outcome in [7], in experiment [8], in experiment [9] and in [10] was inactive.
